aSyn 5UTR act: Activators working through SNCA 5'UTR binding (MLPCN). alpha-synuclein 5'UTR reporter, activators screen. activity score, % (tested at 7.5 µM), hits read low. hit rate 7.1% among 300,000; in the data active = activity score below about -60%
Hits are given with their value; - = inactive. These entries were drawn from the full list.

SMILES	aSyn 5UTR act
O=C(O)c1ccc(N/N=C/c2ccc(-c3cc(Cl)ccc3Cl)o2)cc1	-156.2
COC(=O)c1sc(-c2cccs2)cc1N	-85.6
c1ccc(CNc2c3ccccc3nc3ccccc23)cc1	-332.2
O=C(Cn1ccsc1=NC(=O)C(F)(F)F)c1ccccc1	-123
CCN(CC)S(=O)(=O)c1ccc2nc(NC(=O)c3ccco3)sc2c1	-63
C#CCn1cnc2c(cnn2-c2ccc(C)c(C)c2)c1=O	-107.5
COc1ccccc1-c1ccc(NC2CCCCC2)nn1	-140.2
S=C(NCCc1ccccc1)Nc1cnc2ccccc2c1	-114.8
Cc1cc(C)cc(NS(=O)(=O)c2ccc(-c3cnc(C4CC4)o3)cc2)c1	-
O=C(Nc1nccs1)c1ccccn1	-123
O=C(NCc1ccccc1)C1=C[C@@H](c2csc3ccccc23)C[C@@H](OCCCCO)O1	-
CC(C)(C)Cc1nnc(NC(=O)c2ccco2)s1	-77
O=P(O)(O)c1ccccc1OCCOCCOCCOCCOc1ccccc1P(=O)(O)O	-130
C/C(=N\NC(=O)c1nc2ccccn2c1C)c1ccco1	-135.1
O=C(Nc1nnc(-c2ccco2)s1)C1CC1	-76
CCN(CC)c1ccc(NC(=O)c2cc(Cl)ccc2OC)cc1	-63
CCn1c(C)nc2cc(-c3nc4n(n3)Cc3ccccc3-4)ccc21	-
CCn1cnc2sc(C(=O)Oc3cccc(C)c3)c(C)c2c1=O	-67
CCc1ccc(-c2cc(C(=O)Nc3c(C)n(C)n(-c4ccccc4)c3=O)c3ccccc3n2)s1	-68
c1ccc(OCc2nc3ccccc3s2)cc1	-123
O=C1CCCN1CCC(=O)N1CCCC(CO)(Cc2ccccc2)C1 (centres undefined)	-97.6
CNC(=O)c1sc(-c2ccc(Cl)cc2)nc1C	-187.3
O=c1[nH]c(-c2cccnc2)nc2sc(-c3ccccc3)cc12	-119
CSc1nc(N)nc(SCC(=O)OC(C)C)c1C#N	-82
COc1ccc2nc(SCC(C)=O)c(C#N)cc2c1	-69.8
SMILES	aSyn 5UTR act
CCCCCCn1c(SCCC)nc2c1c(=O)[nH]c(=O)n2C	-
Cc1cccc(NC(=O)Nc2ccc(C)cc2Br)c1	-79
O=C(NC(=S)Nc1nc2c(s1)CCCC2)c1ccccc1	-345
CCn1c2ccccc2c2cc(NC(=O)C(=O)N3CCOCC3)ccc21	-63
O=C(NCCc1ccccc1)c1ccc(-n2cnnn2)cc1	-66.1
O=C(NCCc1ccccc1)Nc1ccc2c(c1)OCO2	-80
COC(=O)c1c(C)[nH]c(C(=O)/C=C/c2ccc(C)cc2)c1C	-73
CCOC(=O)c1ccc(Nc2cnc3ccccc3n2)cc1	-176
C/C(N)=C(/C#N)C(=O)COC(=O)c1cc2c(s1)CCC(C)C2 (centres undefined)	-73
CCCCCn1cnc2sc(-c3ccccc3)cc2c1=O	-299
Cc1ccc(-n2ncc3c(SCc4ccccc4)ncnc32)cc1	-180
COc1cc(/C=N/NC(=O)c2ccccc2O)ccc1OCC(=O)Nc1ccccc1	-140.0
Nc1nc(NC(=O)c2cccs2)nn1-c1ccccc1	-115
C/C(=N\NC(=O)c1ccc(Cl)cc1)c1cccnc1	-92
C=CCNC(=O)c1cc2c(=O)n3ccccc3nc2s1	-218.5
O=C(CCS(=O)(=O)c1ccc(Br)cc1)Nc1ccc2c(c1)OCO2	-64
CCN(CC)c1ccc(/C=N/N=C(N)N)c(O)c1	-
Cc1ccc(-c2nnc(NC3CCCC3)s2)cc1	-142.8
CC(=O)Nc1nnc(-c2ccc3c(c2)CCCC3)o1	-66.7
CC(C)(C)c1nnc(NC(=O)COc2ccc3c(c2)OCO3)s1	-81
CNc1nc(C)nc(-c2ccccc2O)n1	-75
COc1cc(/C=C/C(=O)NC(=O)c2ccccc2O)ccc1OC(C)=O	-161
c1ccc(OCCSc2nc3ccccc3[nH]2)cc1	-128
Cc1c(NC(=O)c2cc(C3CC3)on2)c(=O)n(-c2ccccc2)n1C	-62
COc1cccc(NC(=O)c2ccc(-c3ccccc3[N+](=O)[O-])o2)c1	-100
SMILES	aSyn 5UTR act
COc1cccc(CNc2ccc3c(c2)CCC3)c1	-166.8
N#Cc1cc2cc3c(cc2nc1SCC(=O)N1CCCC1)OCCO3	-84.6
COCC(=O)Nc1nc(-c2ccccc2)ns1	-78
CCOc1ccc(OCc2cccc(C(=O)N/N=C/c3cccnc3)c2)cc1	-
O=C(Nc1ccc2c(c1)OCCO2)N1CCN(Cc2ccccc2)CC1	-66.2
CC(C)c1cc(C(=O)Nc2cccnc2)no1	-85
COc1ccc(/C=C/C(=O)c2ccc([N+](=O)[O-])o2)cc1OC	-
COc1ccc2cc(C(=O)/C=C/c3cc(OC)c(O)c(OC)c3)ccc2c1	-71
CCOc1cc(/C=C2\CCC/C(=C\c3cc(Cl)c(O)c(OCC)c3)C2=O)cc(Cl)c1O	-329
CCCc1ccc2oc(C(=O)N3CCC[C@H]3CO)c(C)c2c1	-200
Cc1oc(C(C)(C)C)cc1C(=O)Nc1ccc2c(c1)OCO2	-87
COc1ccc2cc(-c3[nH]ncc3CN3CCCCO3)ccc2c1	-105.5
CCc1ccc(N2NC(=O)/C(=C/C=C/c3ccco3)C2=O)cc1	-77.9
Cn1c(/C=C/c2cccc(Br)c2)nc2ccccc2c1=O	-178
CN(Cc1ccccc1)c1ncnc2c1cnn2-c1ccccc1	-169
CC(=O)Nc1ccc(N=Nc2ccccc2)cc1	-179
Cc1cccc(C(=O)n2c(=S)nc3ccccn32)c1	-102
O=C(Cn1ncc(Cl)c(Cl)c1=O)N1CCN(Cc2ccccc2)CC1	-70.7
CC1CCC/C(=C\Nc2ccc3c(c2)OCO3)C1=O (centres undefined)	-119.4
CCOC(=O)c1sc(NC(=O)C2CCC2)cc1C	-110
CCC1CCc2c(sc(NC(=O)c3ccoc3C)c2C(N)=O)C1 (centres undefined)	-89
C=C(C)COc1ccc(-c2[nH]ncc2-c2ccc(Br)cc2)c(O)c1	-
N/C(=N\OC(=O)CC1CCCCC1)c1ccccn1	-90
O=C(Nc1ccc(Cl)cc1Cl)c1ccc(Br)o1	-124
Cc1ccc(-n2cnc3sc(C)c(C)c3c2=O)cc1	-98
SMILES	aSyn 5UTR act
CCc1ccc2c(c1)C(=O)c1ccccc1C2=O	-199
O=C(c1ccc(COc2ccc(Cl)cc2)cc1)N1CCCCC1	-85
COc1ccccc1-c1nnc(SCC(=O)Nc2ccc(Cl)cc2Cl)o1	-83
CS(=O)(=O)c1nc(-c2ccccc2)cc(C(F)(F)F)n1	-111.2
c1ccc(CSc2nnc(NC3=NCCCCC3)s2)cc1	-89
Cc1ccc(S(=O)(=O)/N=C(/NNC(=O)c2cccc(Cl)c2)c2ccccc2)cc1	-101
S=C(NCc1ccccn1)Nc1ccc(Br)cc1Cl	-143.2
CCCN1CCC(Oc2cccc(C(=O)NCCc3ccccc3)c2)CC1	-72.2
COc1cc2ccccc2cc1C(=O)Nc1ccc(N2CCN(C)CC2)cc1	-176
Cn1cccc1-c1nc2ccc(NC(=O)c3ccco3)cc2[nH]1	-132
CSc1nc2c(cnn2-c2ccccc2)c(=O)n1N	-92
Cc1ccc(Nc2n[nH]c(C)c2[N+](=O)[O-])c(C)c1	-66
COc1cccc(C(=O)Nc2ccc(C3CC3(Cl)Cl)cc2)c1 (centres undefined)	-169
CC(C)c1nnc(NC(=O)c2ccc3ccccc3c2)s1	-64
COc1ccc2c(c1)Cc1sc(NC(C)=O)nc1-2	-169.1
CCN(CC)S(=O)(=O)c1cccc(C(=O)NCCc2ccccc2)c1	-159
CSCc1ccc(C(=O)Nc2cccc(C)c2C)cc1	-82
